Laboratory results as given in PubChem BioAssay AID624295 (Southern Research Specialized Biocontainment Screening …, 2012).
The source made the active and inactive calls. No rule for the calls is given here.

Assay: viability of Vero 76 cells – cell-based, set 6, cytotoxicity control for VEEV inhibitor project (AID 624295)
Settings: Vero 76 cells viability, cytotoxicity counter-screen; series mostly up to 25 µM; viability: at the top concentration

With `CCN1CCN(Cc2nc3ccc(C(N)=O)cc3c(=O)n2-c2ccccc2)CC1` as the compound, how does the “viability” value read?
The value was 94.3% (inactive).

For `O=c1c2cc([N+](=O)[O-])ccc2nc(CN2CCNCC2)n1-c1ccccc1`, which “viability” value is on record?
Its value is 96% (inactive).

With `O=c1c2cc([N+](=O)[O-])ccc2nc(CN2CCNCC2)n1-c1ccccc1F` as the compound, how does the “viability” value read?
Its value is 74.1% [at 50 µM] (inactive).

With `NS(=O)(=O)c1ccc(-n2c(-c3ccccc3)nc3ccc(Br)cc3c2=O)cc1` as the compound, how does the “viability” value read?
Its value is 91.6% (inactive).

Which “viability” value does the source give for `CCN1CCN(Cc2nc3cccc([N+](=O)[O-])c3c(=O)n2-c2ccccc2)CC1` here?
The value was 82.6% (inactive).

With `CCN1CCN(Cc2nc3ccc([N+](=O)[O-])cc3c(=O)n2-c2cccc(F)c2)CC1` as the compound, how does the “viability” value read?
Its value is 98.8% (inactive).

Which “viability” value does the source give for `CCN1CCN(Cc2nc3ccc(I)cc3c(=O)n2-c2ccccc2)CC1` here?
The value was 79.1% (inactive).

For `CCN1CCN(Cc2nc3ccc(C(=O)N(C)C)cc3c(=O)n2-c2ccccc2)CC1`, which “viability” value is on record?
The value was 102% (inactive).

Which “viability” value does the source give for `CCN1CCN(Cc2nc3ccc([N+](=O)[O-])cc3c(=O)n2-c2ccccc2)CC1` here?
The value was 77.2% [at 50 µM] (inactive).

Which “viability” value does the source give for `O=c1c2cc([N+](=O)[O-])ccc2nc(CN2CCCCC2)n1-c1ccccc1F` here?
The value was 96.7% (inactive).

With `CCN1CCN(Cc2nc3ccc([N+](=O)[O-])cc3c(=O)[nH]2)CC1` as the compound, how does the “viability” value read?
The value was 94.6% (inactive).

Which “viability” value does the source give for `CCN1CCN(Cc2nc3ccc([N+](=O)[O-])cc3c(=O)n2C(C)C)CC1` here?
The value was 85.8% (inactive).

For `CCN1CCN(Cc2nc3cc([N+](=O)[O-])ccc3c(=O)n2-c2ccccc2)CC1`, which “viability” value is on record?
Its value is 90% (inactive).

With `CCN1CCN(Cc2nc3ccc([N+](=O)[O-])cc3c(=O)n2-c2ccc(F)cc2)CC1` as the compound, how does the “viability” value read?
Its value is 94% (inactive).

Which “viability” value does the source give for `CN1CCN(Cc2nc3ccc([N+](=O)[O-])cc3c(=O)n2-c2ccccc2F)CC1` here?
The value was 87.8% [at 50 µM] (inactive).
